{"source": "the supplement of paper PMC8728848", "binders": {"B1": {"name": "DBA (Dolichos biflorus) (protein)", "chain": "ANIQSFSFKNFNSPSFILQGDATVSSGKLQLTKVKENGFPLRFPSGRAFYSSPIQIYDKFTGAVASWATSFTVKISAPSKASFADGIAFALVPVGSEPRRNGGYLGVFDSDVYNNSAQTVAVEFDTLSNSGWDPSMKHIGIDVNSIKSIATVSWDLANGENAEILITYNAATSLLVVSLVHPSRRTSYILSERVDITNELPEYVGVGFSATTGLSEGYIETHDVLSWSFASRLPDDSTAEPLDLARYLVRNVL"}}, "experiment_in_all_cases": "glycan array binding signal (z-score within array); higher = stronger binding", "conditions_in_all_cases": "glycan notation: IUPAC condensed, linker removed", "key": {"[1]": {"target": "Fuc(a1-2)Gal(b1-3)GalNAc(a1-3)[Fuc(a1-2)]Gal(b1-4)Glc", "summary_of_the_method": "(§1)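 Negative Z-scores can be read as non-binding. The Z-score is calculated within each array and then averaged across arrays of one protein sequence at different concentrations or buffers and across linkers. Arrays, 3228 in all, were curated from the Consortium for Functional Glycomics database and kept only where the protein sequence was available.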"}, "[2]": {"target": "Fuc(a1-2)Gal(b1-3)GlcNAc(b1-3)[Gal(b1-4)GlcNAc(b1-6)]Gal(b1-4)Glc", "summary_of_the_method": "as §1"}, "[3]": {"target": "Fuc(a1-2)Gal(b1-3)GlcNAc(b1-3)[Neu5Ac(a2-6)Gal(b1-4)GlcNAc(b1-6)]Gal(b1-4)Glc", "summary_of_the_method": "as §1"}, "[4]": {"target": "Fuc(a1-2)Gal(b1-3)[Fuc(a1-4)]GlcNAc", "summary_of_the_method": "as §1"}, "Fuc(a1-2)Gal(b1-4)Glc6S": {"target": "Fuc(a1-2)Gal(b1-4)Glc6S", "summary_of_the_method": "as §1"}, "[5]": {"target": "Fuc(a1-2)Gal(b1-4)[Fuc(a1-3)]GlcNAc(b1-3)GalNAc", "summary_of_the_method": "as §1"}, "[6]": {"target": "Fuc(a1-2)Gal3S(b1-4)GlcNAc", "summary_of_the_method": "as §1"}, "Fuc(a1-2)Gal6S(b1-4)Glc": {"target": "Fuc(a1-2)Gal6S(b1-4)Glc", "summary_of_the_method": "as §1"}, "[7]": {"target": "Fuc(a1-2)[GalNAc(a1-3)]Gal", "summary_of_the_method": "as §1"}, "[8]": {"target": "Fuc(a1-2)[GalNAc(a1-3)]Gal(b1-3)GlcNAc(b1-6)GalNAc", "summary_of_the_method": "as §1"}, "[9]": {"target": "Fuc(a1-2)[GalNAc(a1-3)]Gal(b1-4)Glc", "summary_of_the_method": "as §1"}, "[10]": {"target": "Fuc(a1-2)[GalNAc(a1-3)]Gal(b1-4)GlcNAc", "summary_of_the_method": "as §1"}, "[11]": {"target": "Fuc(a1-2)[GalNAc(a1-3)]Gal(b1-4)[Fuc(a1-3)]GlcNAc(b1-3)GalNAc", "summary_of_the_method": "as §1"}, "[12]": {"target": "Fuc(a1-3)[Gal(b1-4)]GlcNAc(b1-2)Man", "summary_of_the_method": "as §1"}, "[13]": {"target": "Fuc(a1-3)[Gal(b1-4)]GlcNAc(b1-4)Gal(b1-4)[Fuc(a1-3)]GlcNAc", "summary_of_the_method": "as §1"}, "[14]": {"target": "Fuc(a1-3)[Gal3S(b1-4)]GlcNAc6S", "summary_of_the_method": "as §1"}, "Fuc(a1-4)GlcNAc": {"target": "Fuc(a1-4)GlcNAc", "summary_of_the_method": "as §1"}, "Gal(a1-3)Gal(b1-3)GlcNAc": {"target": "Gal(a1-3)Gal(b1-3)GlcNAc", "summary_of_the_method": "as §1"}, "Gal(a1-3)Gal(b1-4)Glc": {"target": "Gal(a1-3)Gal(b1-4)Glc", "summary_of_the_method": "as §1"}, "[15]": {"target": "Gal(a1-4)Gal(b1-3)GlcNAc(b1-2)Man(a1-3)[Gal(a1-4)Gal(b1-3)GlcNAc(b1-2)Man(a1-6)]Man(b1-4)GlcNAc(b1-4)GlcNAc", "summary_of_the_method": "as §1"}, "Gal(a1-4)GlcNAc": {"target": "Gal(a1-4)GlcNAc", "summary_of_the_method": "as §1"}, "Gal(b1-2)Gal": {"target": "Gal(b1-2)Gal", "summary_of_the_method": "as §1"}, "[16]": {"target": "Gal(b1-3)GlcNAc(b1-3)Gal(b1-4)GlcNAc(b1-3)Gal(b1-4)GlcNAc(b1-2)[Gal(b1-3)GlcNAc(b1-3)Gal(b1-4)GlcNAc(b1-3)Gal(b1-4)GlcNAc(b1-6)]Man(a1-6)[Gal(b1-3)GlcNAc(b1-3)Gal(b1-4)GlcNAc(b1-3)Gal(b1-4)GlcNAc(b1-2)Man(a1-3)]Man(b1-4)GlcNAc(b1-4)[Fuc(a1-6)]GlcNAc", "summary_of_the_method": "as §1"}, "[17]": {"target": "Gal(b1-3)GlcNAc(b1-3)Gal(b1-4)[Fuc(a1-3)]GlcNAc(b1-6)[Gal(b1-3)GlcNAc(b1-3)]Gal(b1-4)Glc", "summary_of_the_method": "as §1"}, "[18]": {"target": "Gal(b1-3)GlcNAc(b1-3)GalNAc", "summary_of_the_method": "as §1"}, "[19]": {"target": "Gal(b1-4)GlcNAc(b1-3)Gal(b1-3)GlcNAc", "summary_of_the_method": "as §1"}, "[20]": {"target": "Gal(b1-4)GlcNAc(b1-3)GalNAc", "summary_of_the_method": "as §1"}, "[21]": {"target": "Gal(b1-4)GlcNAc(b1-6)[Gal(b1-3)]GalNAc", "summary_of_the_method": "as §1"}, "GalNAc(a1-3)GalNAc": {"target": "GalNAc(a1-3)GalNAc", "summary_of_the_method": "as §1"}, "[22]": {"target": "GalNAc(a1-3)GalNAc(a1-3)Gal(a1-4)Gal(b1-4)GlcNAc", "summary_of_the_method": "as §1"}}, "note": "The sample as a whole holds a higher share of the strongest signals than the screen did.", "data": [{"binder": "B1", "values": [{"measurement": "glycan array binding signal (z-score)", "setting": "[1]", "result": -0.133}, {"measurement": "glycan array binding signal (z-score)", "setting": "[2]", "result": -0.099}, {"measurement": "glycan array binding signal (z-score)", "setting": "[3]", "result": -0.152}, {"measurement": "glycan array binding signal (z-score)", "setting": "[4]", "result": -0.142}, {"measurement": "glycan array binding signal (z-score)", "setting": "Fuc(a1-2)Gal(b1-4)Glc6S", "result": -0.09}, {"measurement": "glycan array binding signal (z-score)", "setting": "[5]", "result": 0.449}, {"measurement": "glycan array binding signal (z-score)", "setting": "[6]", "result": -0.041}, {"measurement": "glycan array binding signal (z-score)", "setting": "Fuc(a1-2)Gal6S(b1-4)Glc", "result": 0.346}, {"measurement": "glycan array binding signal (z-score)", "setting": "[7]", "result": 0.024}, {"measurement": "glycan array binding signal (z-score)", "setting": "[8]", "result": -0.113}, {"measurement": "glycan array binding signal (z-score)", "setting": "[9]", "result": 0.577}, {"measurement": "glycan array binding signal (z-score)", "setting": "[10]", "result": 0.575}, {"measurement": "glycan array binding signal (z-score)", "setting": "[11]", "result": 0.333}, {"measurement": "glycan array binding signal (z-score)", "setting": "[12]", "result": -0.116}, {"measurement": "glycan array binding signal (z-score)", "setting": "[13]", "result": -0.19}, {"measurement": "glycan array binding signal (z-score)", "setting": "[14]", "result": -0.015}, {"measurement": "glycan array binding signal (z-score)", "setting": "Fuc(a1-4)GlcNAc", "result": -0.115}, {"measurement": "glycan array binding signal (z-score)", "setting": "Gal(a1-3)Gal(b1-3)GlcNAc", "result": -0.124}, {"measurement": "glycan array binding signal (z-score)", "setting": "Gal(a1-3)Gal(b1-4)Glc", "result": -0.119}, {"measurement": "glycan array binding signal (z-score)", "setting": "[15]", "result": -0.059}, {"measurement": "glycan array binding signal (z-score)", "setting": "Gal(a1-4)GlcNAc", "result": -0.126}, {"measurement": "glycan array binding signal (z-score)", "setting": "Gal(b1-2)Gal", "result": -0.113}, {"measurement": "glycan array binding signal (z-score)", "setting": "[16]", "result": 0.071}, {"measurement": "glycan array binding signal (z-score)", "setting": "[17]", "result": -0.1}, {"measurement": "glycan array binding signal (z-score)", "setting": "[18]", "result": -0.126}, {"measurement": "glycan array binding signal (z-score)", "setting": "[19]", "result": -0.125}, {"measurement": "glycan array binding signal (z-score)", "setting": "[20]", "result": -0.144}, {"measurement": "glycan array binding signal (z-score)", "setting": "[21]", "result": -0.121}, {"measurement": "glycan array binding signal (z-score)", "setting": "GalNAc(a1-3)GalNAc", "result": 12.1}, {"measurement": "glycan array binding signal (z-score)", "setting": "[22]", "result": 12.5}]}]}
